Measurements from the supplement of paper PMC10849652.
The full data set covers some 7,900 targets. This sample favours those with a hit. About 0.6% of all pairs of compound and target were hits.

What was measured:
Assay in all cases: log2 fold change, soluble protein after heating vs DMSO (PISA); higher = thermal stabilisation; K562 cells, 10 uM, 30 min; active = over 0.2 and 3.5 SD of the protein, either way, in both replicates (recomputed)
[1] = compound: CC1=C(C=C(C=C1)NC(=O)C2=CC(=CC=C2)C(C)(C)C#N)NC3=CC4=C(C=C3)N=CN(C4=O)C
Outline: (§1)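 Soluble protein was defined as the supernatant after 21,000xg for 90 min. It came from K562 cells at 2×10^6 cells/mL given 10 μM compound for 30 min, heated in aliquots for 3 min across 48°C-58°C, pooled, and extracted in PBS with 0.5% NP-40 at 4°C, and was quantified by TMTpro 16plex LC-MS/MS with equalised channel sums. Thermal stability against control samples, from duplicates, is reported as log2 fold change.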

[2] = compound: CC1=C(C=C(C=C1)NC(=O)C2=CC(=CC=C2)N(C)C)NC(=O)C3=CC=C(C=C3)O
Outline: as §1

[3] = compound: CC1=CC=C(C=C1)SC2=C3C=C(SC3=CN=C2)C(=O)N
Outline: as §1

[4] = compound: CC1=NC(=CC=C1)C2=C(N=C(N2)C(C)(C)C)C3=CC4=NC=CN=C4C=C3
Outline: as §1

[5] = compound: CCCCN(Cc1ccc(C(=O)NO)cc1)C(=O)Nc1ccccc1 [Nexturastat A]
Outline: as §1

[6] = compound: CCCS(=O)(=O)Nc1ccc(F)c(C(=O)c2c[nH]c3ncc(-c4ccc(Cl)cc4)cc23)c1F [vemurafenib]
Outline: as §1

[7] = compound: CCCS(=O)(=O)Nc1ccc(F)c(C(=O)c2c[nH]c3ncc(Cl)cc23)c1F
Outline: as §1

[8] = compound: CCCc1cc(C)[nH]c(=O)c1CNC(=O)c1cc(-c2ccnc(N3CCN(C)CC3)c2)cc2c1cnn2C(C)C
Outline: as §1

[9] = compound: CCN(CC)Cc1ccc2cc(COC(=O)Nc3ccc(C(=O)NO)cc3)ccc2c1 [givinostat]
Outline: as §1

[10] = compound: CCN(CCCOc1ccc2c(Nc3cc(CC(=O)Nc4cccc(F)c4)[nH]n3)ncnc2c1)CCOP(=O)(O)O [barasertib]
Outline: as §1

[11] = compound: CC[C@@H]1C(=O)N(C)c2cnc(Nc3ccc(C(=O)NC4CCN(C)CC4)cc3OC)nc2N1C1CCCC1
Outline: as §1

[12] = compound: CC[C@@H]1C(=O)N(C)c2cnc(Nc3ccc(C(=O)N[C@H]4CC[C@H](N5CCN(CC6CC6)CC5)CC4)cc3OC)nc2N1C(C)C [volasertib]
Outline: as §1

[13] = compound: CC[C@H](C)N1C=C(C2=C(C=C(C=C21)C3=CN=C(C=C3)N4CCNCC4)C(=O)NCC5=C(C=C(NC5=O)C)C)C
Outline: as §1

[14] = compound: CC[C@H](C)[C@@H](C(=O)N[C@@H]([C@@H](C)O)C(=O)N[C@@H](CC(C)C)C(=O)[C@]1(CO1)C)NC(=O)[C@H]([C@@H](C)CC)N(C)C(=O)C [epoxomicin]
Outline: as §1

[15] = compound: CCn1c(C(=O)N(C2CC2)C2CC2)cc2c3c(ncn3C)c(Nc3cc(C)n(C)n3)nc21
Outline: as §1

[16] = compound: CCn1cc(-c2ccnc3[nH]c(-c4cccc(CN(C)C)c4)cc23)c(-c2ccc(NC(=O)N(C)C)cc2)n1
Outline: as §1

[17] = compound: CN(C)CC(=O)Nc1ccc2[nH]c(=O)c3ccccc3c2c1
Outline: as §1

[18] = compound: CN(CCOC1=CC=C(C=C1)C[C@H]2C(=O)NC(=O)S2)C3=CC=CC=N3 (racemic) [rosiglitazone]
Outline: as §1

[19] = compound: CN1C2=C(C3=C1C(=O)N(N=C3)CC4=CC(=CC=C4)N)SC(=C2)S(=O)C
Outline: as §1

[20] = compound: CN1CCC(CNc2ccc3ncc(-c4cccc(OC(F)(F)F)c4)n3n2)CC1
Outline: as §1

Measured: log2 fold change

BZW1 isoform 3 (UniProt Q7L1Q6)
inactive: [1] 0.064 | [2] -0.014 | [3] 0.036 | [4] 0.038 | [5] 0.016 | [6] 0.107 | [7] 0.126 | [8] 0.105 | [9] 0.084 | [10] 0.06 | [11] -0.273 | [13] 0.114 | [14] 0.019 | [15] -0.128 | [16] -0.041 | [17] 0.104 | [18] 0.063 | [19] 0.068 | [20] -0.33
active: [12] -0.82

ATP1B3 (UniProt P54709)
Sequence of UniProt P54709 (P54709 whole entry, looked up): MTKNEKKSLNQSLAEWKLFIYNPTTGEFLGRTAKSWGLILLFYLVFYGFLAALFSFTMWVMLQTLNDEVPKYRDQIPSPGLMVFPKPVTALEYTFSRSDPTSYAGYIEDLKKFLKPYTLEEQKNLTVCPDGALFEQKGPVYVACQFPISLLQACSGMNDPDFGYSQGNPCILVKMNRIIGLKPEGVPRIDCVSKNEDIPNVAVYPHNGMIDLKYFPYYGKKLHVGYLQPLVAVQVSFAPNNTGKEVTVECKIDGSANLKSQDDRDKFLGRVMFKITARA
inactive: [1] 0 | [2] -0.015 | [3] -0.02 | [4] 0.046 | [5] -0.065 | [6] 0.005 | [7] -0.036 | [8] -0.018 | [9] -0.055 | [10] -0.021 | [11] 0.06 | [12] 0.094 | [13] -0.022 | [14] -0.033 | [15] 0.04 | [16] -0.028 | [17] 0.012 | [18] -0.011 | [19] -0.063 | [20] 0.168

APLP2 (UniProt Q06481)
inactive: [1] 0.088 | [2] -0.043 | [3] -0.003 | [4] -0.009 | [5] -0.053 | [6] -0.033 | [7] 0.011 | [8] 0.018 | [9] -0.041 | [10] -0.04 | [11] 0.076 | [12] -0.04 | [13] -0.092 | [14] 0.017 | [15] 0.089 | [16] 0.006 | [17] -0.106 | [18] -0.026 | [19] -0.004 | [20] 0.179

ALDH1B1 (UniProt P30837)
Sequence of UniProt P30837 (P30837 whole entry, looked up): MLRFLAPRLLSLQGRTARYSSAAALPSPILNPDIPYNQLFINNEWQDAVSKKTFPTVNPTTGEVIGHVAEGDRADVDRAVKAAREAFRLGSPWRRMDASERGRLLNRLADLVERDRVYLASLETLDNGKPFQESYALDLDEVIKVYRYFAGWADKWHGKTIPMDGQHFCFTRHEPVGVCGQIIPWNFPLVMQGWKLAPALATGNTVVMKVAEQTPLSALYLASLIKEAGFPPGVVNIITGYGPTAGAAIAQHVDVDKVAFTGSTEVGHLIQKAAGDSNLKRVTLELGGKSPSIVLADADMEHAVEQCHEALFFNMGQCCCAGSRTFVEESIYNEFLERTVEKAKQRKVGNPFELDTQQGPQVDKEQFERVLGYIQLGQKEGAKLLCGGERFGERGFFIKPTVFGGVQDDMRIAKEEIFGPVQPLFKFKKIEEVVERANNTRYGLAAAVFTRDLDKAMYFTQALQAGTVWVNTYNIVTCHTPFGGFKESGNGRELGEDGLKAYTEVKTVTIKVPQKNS
inactive: [1] 0.054 | [2] 0.008 | [3] 0.128 | [4] 0.017 | [5] -0.104 | [6] 0.011 | [7] 0.032 | [8] -0.016 | [9] 0.032 | [10] -0.001 | [11] -0.036 | [12] 0.05 | [13] -0.005 | [14] 0.032 | [15] -0.05 | [16] -0.113 | [17] 0.001 | [18] 0.048 | [19] -0.095 | [20] 0.058

BOP1 (UniProt Q14137)
Sequence of UniProt Q14137 (Q14137 whole entry, looked up): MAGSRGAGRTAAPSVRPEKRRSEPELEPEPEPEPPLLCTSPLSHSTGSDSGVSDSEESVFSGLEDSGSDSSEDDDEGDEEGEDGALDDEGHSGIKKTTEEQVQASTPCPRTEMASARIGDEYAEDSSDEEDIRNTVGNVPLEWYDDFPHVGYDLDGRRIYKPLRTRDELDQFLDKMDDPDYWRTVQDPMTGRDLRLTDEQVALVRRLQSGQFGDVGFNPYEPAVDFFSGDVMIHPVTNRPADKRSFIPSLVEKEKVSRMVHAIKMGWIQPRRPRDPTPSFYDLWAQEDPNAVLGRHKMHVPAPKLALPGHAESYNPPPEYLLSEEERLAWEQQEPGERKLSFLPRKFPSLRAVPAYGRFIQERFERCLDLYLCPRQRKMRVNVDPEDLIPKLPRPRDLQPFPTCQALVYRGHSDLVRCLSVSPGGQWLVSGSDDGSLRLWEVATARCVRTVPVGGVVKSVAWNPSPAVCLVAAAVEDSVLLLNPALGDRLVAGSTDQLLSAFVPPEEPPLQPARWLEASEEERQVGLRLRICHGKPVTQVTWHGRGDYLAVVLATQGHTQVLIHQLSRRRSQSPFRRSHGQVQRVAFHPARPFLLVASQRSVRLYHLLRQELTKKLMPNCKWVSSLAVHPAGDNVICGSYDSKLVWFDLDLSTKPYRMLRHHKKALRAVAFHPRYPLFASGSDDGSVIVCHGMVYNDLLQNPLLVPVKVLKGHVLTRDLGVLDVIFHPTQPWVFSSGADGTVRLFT
inactive: [1] -0.06 | [2] 0.007 | [3] 0.015 | [4] 0.023 | [5] 0.162 | [6] 0.047 | [7] -0.006 | [8] 0.055 | [9] 0.09 | [10] -0.054 | [11] -0.072 | [12] -0.328 | [13] 0.019 | [14] 0.002 | [15] -0.023 | [16] -0.075 | [17] 0.009 | [18] -0.053 | [19] 0.228 | [20] 0.141

ADK (UniProt P55263)
Sequence of UniProt P55263 (P55263 whole entry, looked up): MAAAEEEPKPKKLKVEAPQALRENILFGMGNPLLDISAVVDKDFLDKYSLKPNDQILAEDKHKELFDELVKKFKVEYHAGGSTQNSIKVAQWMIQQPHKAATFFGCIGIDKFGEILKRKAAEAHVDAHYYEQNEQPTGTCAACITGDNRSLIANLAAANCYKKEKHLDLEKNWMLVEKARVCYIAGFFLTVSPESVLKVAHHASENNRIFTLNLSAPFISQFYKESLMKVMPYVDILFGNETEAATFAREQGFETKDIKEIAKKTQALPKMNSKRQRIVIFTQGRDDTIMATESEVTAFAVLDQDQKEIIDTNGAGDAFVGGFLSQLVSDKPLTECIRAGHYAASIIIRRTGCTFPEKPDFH
inactive: [1] 0.03 | [2] -0.027 | [3] 0 | [4] -0.011 | [5] -0.04 | [6] -0.013 | [7] -0.046 | [8] 0.106 | [9] -0.076 | [10] -0.026 | [11] 0.338 | [12] 0.359 | [13] -0.095 | [14] -0.011 | [15] 0.097 | [16] -0.026 | [17] -0.018 | [18] -0.017 | [19] -0.085 | [20] 0.184

ATOX1 (UniProt O00244)
Sequence of UniProt O00244 (O00244 whole entry, looked up): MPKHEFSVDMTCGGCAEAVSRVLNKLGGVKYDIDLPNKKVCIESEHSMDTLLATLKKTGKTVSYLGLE
inactive: [1] 0.056 | [2] -0.065 | [3] 0.275 | [4] 0.239 | [5] -0.037 | [6] 0.054 | [7] 0.372 | [8] 0.28 | [9] -0.072 | [10] -0.025 | [11] 0.009 | [12] 0 | [13] -0.015 | [14] 0.107 | [15] 0.016 | [16] -0.079 | [17] 0.056 | [18] 0.012 | [19] -0.023 | [20] 0.094

ADH5 (UniProt P11766)
inactive: [1] 0.004 | [2] 0.008 | [3] 0.043 | [4] 0.009 | [5] -0.103 | [6] -0.007 | [7] 0.008 | [8] -0.046 | [9] -0.01 | [10] -0.023 | [11] 0.01 | [12] 0.02 | [13] -0.024 | [14] -0.016 | [15] 0.043 | [16] -0.001 | [17] -0.01 | [18] 0.026 | [19] -0.052 | [20] -0.02

ACP1 isoform 2 (UniProt P24666)
Sequence of UniProt P24666 (P24666 whole entry, looked up): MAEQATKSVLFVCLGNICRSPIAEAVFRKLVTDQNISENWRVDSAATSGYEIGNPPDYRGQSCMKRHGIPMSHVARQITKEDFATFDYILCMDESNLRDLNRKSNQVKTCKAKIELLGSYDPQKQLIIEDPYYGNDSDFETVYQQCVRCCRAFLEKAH
inactive: [1] 0.008 | [2] -0.013 | [3] 0.025 | [4] -0.008 | [5] 0.08 | [6] 0.031 | [7] 0.026 | [8] 0.043 | [9] 0.058 | [10] 0.074 | [11] 0.034 | [12] 0.055 | [13] 0.063 | [14] 0.012 | [15] -0.1 | [16] -0.083 | [17] 0.05 | [18] 0.027 | [19] 0.014 | [20] -0.07

ACIN1 (UniProt Q9UKV3)
Sequence of UniProt Q9UKV3 (Q9UKV3 whole entry, looked up): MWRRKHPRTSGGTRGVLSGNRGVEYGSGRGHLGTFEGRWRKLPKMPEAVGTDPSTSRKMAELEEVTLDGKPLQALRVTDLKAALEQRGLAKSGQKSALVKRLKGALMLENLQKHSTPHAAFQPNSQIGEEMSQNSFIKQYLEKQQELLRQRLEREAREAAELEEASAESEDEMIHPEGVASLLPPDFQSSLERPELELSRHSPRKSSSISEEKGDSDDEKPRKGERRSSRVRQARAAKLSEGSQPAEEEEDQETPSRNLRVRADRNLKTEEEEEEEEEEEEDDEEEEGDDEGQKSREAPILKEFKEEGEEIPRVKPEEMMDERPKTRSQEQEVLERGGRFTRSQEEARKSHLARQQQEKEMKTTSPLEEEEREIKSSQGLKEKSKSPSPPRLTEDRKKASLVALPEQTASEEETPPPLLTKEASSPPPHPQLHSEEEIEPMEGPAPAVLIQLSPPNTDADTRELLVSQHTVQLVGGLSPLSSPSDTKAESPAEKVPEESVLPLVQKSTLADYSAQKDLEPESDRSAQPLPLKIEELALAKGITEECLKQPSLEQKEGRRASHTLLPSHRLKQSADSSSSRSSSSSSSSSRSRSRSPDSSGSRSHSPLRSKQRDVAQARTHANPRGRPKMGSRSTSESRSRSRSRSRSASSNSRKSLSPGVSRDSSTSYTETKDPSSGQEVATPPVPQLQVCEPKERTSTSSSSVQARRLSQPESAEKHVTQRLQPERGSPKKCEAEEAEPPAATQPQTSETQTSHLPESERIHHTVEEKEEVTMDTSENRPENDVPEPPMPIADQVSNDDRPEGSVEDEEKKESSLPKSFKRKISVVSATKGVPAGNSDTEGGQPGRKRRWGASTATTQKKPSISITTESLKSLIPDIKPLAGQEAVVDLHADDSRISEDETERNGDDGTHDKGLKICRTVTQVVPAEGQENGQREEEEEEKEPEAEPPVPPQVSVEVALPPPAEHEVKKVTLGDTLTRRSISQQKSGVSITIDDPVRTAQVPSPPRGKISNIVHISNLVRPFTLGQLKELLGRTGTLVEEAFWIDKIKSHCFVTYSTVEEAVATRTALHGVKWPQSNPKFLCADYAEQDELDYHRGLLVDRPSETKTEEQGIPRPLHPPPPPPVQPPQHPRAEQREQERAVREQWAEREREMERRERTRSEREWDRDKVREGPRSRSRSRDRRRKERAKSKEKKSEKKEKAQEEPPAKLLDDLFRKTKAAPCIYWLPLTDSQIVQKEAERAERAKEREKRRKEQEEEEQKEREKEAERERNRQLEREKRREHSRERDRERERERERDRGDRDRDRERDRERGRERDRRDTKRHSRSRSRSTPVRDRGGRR
inactive: [1] -0.028 | [2] 0.039 | [3] -0.015 | [4] -0.013 | [5] 0.044 | [6] 0 | [7] 0.014 | [8] 0.023 | [9] 0.105 | [10] -0.008 | [11] -0.017 | [12] -0.056 | [13] -0.012 | [14] -0.048 | [15] -0.057 | [16] 0.004 | [17] -0.034 | [18] 0.008 | [19] -0.021 | [20] -0.097

ACADM isoform 2 (UniProt P11310)
Sequence of UniProt P11310 (P11310 whole entry, looked up): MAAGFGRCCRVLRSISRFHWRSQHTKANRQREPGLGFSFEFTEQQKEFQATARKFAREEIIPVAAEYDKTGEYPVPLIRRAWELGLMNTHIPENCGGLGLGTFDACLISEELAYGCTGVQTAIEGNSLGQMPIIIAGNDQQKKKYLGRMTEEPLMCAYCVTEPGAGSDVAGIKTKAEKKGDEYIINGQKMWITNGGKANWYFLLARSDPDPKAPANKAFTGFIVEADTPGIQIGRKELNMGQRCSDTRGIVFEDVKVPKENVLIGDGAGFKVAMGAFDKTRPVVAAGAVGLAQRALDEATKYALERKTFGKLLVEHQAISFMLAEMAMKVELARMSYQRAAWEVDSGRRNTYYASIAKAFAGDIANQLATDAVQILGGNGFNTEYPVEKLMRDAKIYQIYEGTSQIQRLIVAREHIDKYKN
inactive: [1] -0.018 | [2] -0.024 | [3] 0.001 | [4] 0.017 | [5] 0.009 | [6] 0.009 | [7] -0.015 | [8] -0.042 | [9] -0.033 | [10] 0 | [11] -0.045 | [12] -0.03 | [13] -0.015 | [14] 0.015 | [15] 0.014 | [16] -0.042 | [17] -0.024 | [18] 0.008 | [19] -0.078 | [20] -0.011

ACSF3 (UniProt Q4G176)
inactive: [1] -0.002 | [2] 0.038 | [3] 0.007 | [4] 0.023 | [5] -0.005 | [6] 0.029 | [7] 0.003 | [8] 0.008 | [9] -0.022 | [10] 0.051 | [11] -0.014 | [12] -0.093 | [13] 0.039 | [14] 0.152 | [15] 0.034 | [16] -0.17 | [17] 0.008 | [18] 0.125 | [19] 0.016 | [20] -0.116

B4GALT1 (UniProt P15291)
Sequence of UniProt P15291 (P15291 whole entry, looked up): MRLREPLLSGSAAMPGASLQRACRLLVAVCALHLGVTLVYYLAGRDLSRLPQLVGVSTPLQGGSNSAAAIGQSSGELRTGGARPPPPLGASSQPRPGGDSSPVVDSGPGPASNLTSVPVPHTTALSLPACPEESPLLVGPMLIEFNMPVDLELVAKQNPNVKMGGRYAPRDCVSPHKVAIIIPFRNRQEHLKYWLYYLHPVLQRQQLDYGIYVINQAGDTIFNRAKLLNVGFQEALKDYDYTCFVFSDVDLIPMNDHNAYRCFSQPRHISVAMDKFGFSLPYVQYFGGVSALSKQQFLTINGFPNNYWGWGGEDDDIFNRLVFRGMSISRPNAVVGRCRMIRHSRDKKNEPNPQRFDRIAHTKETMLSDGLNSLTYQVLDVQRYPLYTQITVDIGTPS
active: [11] -0.324 | [12] -0.571 | [20] -0.28
inactive: [1] -0.009 | [2] -0.027 | [3] 0.002 | [4] -0.05 | [5] -0.022 | [6] 0.035 | [7] 0.012 | [8] -0.044 | [9] -0.113 | [10] -0.01 | [13] 0.033 | [14] 0.051 | [15] 0.041 | [16] -0.048 | [17] -0.03 | [18] 0.072 | [19] -0.081

ARAF (UniProt P10398)
inactive: [1] 0.063 | [2] -0.049 | [3] -0.069 | [4] -0.007 | [5] 0.003 | [6] 0.064 | [7] 0.123 | [8] 0.019 | [9] 0.029 | [10] 0.074 | [11] 0.053 | [12] 0.311 | [13] 0.129 | [14] 0.013 | [15] -0.041 | [16] -0.002 | [17] 0.054 | [18] 0.047 | [19] -0.025 | [20] -0.132

BTAF1 (UniProt O14981)
inactive: [1] -0.033 | [2] 0.07 | [3] -0.035 | [4] 0.011 | [5] -0.064 | [6] -0.003 | [7] 0.041 | [8] -0.018 | [9] 0.009 | [10] 0.038 | [11] -0.087 | [13] 0.061 | [14] 0.086 | [15] -0.047 | [16] -0.07 | [17] 0.027 | [18] -0.042 | [19] -0.055 | [20] -0.09
active: [12] -0.265

AIP (UniProt O00170)
Sequence of UniProt O00170 (O00170 whole entry, looked up): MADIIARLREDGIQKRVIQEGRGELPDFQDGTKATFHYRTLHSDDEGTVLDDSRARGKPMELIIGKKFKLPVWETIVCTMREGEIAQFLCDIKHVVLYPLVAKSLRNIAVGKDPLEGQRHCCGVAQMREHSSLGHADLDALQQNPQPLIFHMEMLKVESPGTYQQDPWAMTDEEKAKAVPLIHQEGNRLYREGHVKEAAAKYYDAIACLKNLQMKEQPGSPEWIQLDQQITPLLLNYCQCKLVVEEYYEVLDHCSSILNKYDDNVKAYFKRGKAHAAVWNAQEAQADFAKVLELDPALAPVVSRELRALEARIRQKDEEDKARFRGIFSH
inactive: [1] 0.014 | [2] -0.074 | [3] 0.032 | [4] 0.07 | [5] -0.07 | [6] 0.071 | [7] 0.088 | [8] 0.065 | [9] 0.043 | [10] 0.031 | [11] -0.115 | [13] 0.054 | [14] 0.172 | [15] -0.006 | [16] -0.051 | [17] 0.057 | [18] 0.053 | [19] -0.085 | [20] -0.047
active: [12] -0.372
